Test results reported in ChEMBL document CHEMBL3988442, “University of Dundee, Small-Polar-MMV Screening Library” (2021).
For some of these results: Entries with a potency or affinity are not part of this list.

Legend:
Design in all cases: scale not given: direction of the effect not stated beside the values
[1] = molecular target: Protein translocase subunit SecA (Escherichia coli (strain K12)) (UniProt P10408); assay: Assay to Identify E. coli SecA ATPase Inhibitors; type: functional; conditions: 30 µM
Chain of Protein translocase subunit SecA (Escherichia coli (strain K12)) (P10408 whole entry): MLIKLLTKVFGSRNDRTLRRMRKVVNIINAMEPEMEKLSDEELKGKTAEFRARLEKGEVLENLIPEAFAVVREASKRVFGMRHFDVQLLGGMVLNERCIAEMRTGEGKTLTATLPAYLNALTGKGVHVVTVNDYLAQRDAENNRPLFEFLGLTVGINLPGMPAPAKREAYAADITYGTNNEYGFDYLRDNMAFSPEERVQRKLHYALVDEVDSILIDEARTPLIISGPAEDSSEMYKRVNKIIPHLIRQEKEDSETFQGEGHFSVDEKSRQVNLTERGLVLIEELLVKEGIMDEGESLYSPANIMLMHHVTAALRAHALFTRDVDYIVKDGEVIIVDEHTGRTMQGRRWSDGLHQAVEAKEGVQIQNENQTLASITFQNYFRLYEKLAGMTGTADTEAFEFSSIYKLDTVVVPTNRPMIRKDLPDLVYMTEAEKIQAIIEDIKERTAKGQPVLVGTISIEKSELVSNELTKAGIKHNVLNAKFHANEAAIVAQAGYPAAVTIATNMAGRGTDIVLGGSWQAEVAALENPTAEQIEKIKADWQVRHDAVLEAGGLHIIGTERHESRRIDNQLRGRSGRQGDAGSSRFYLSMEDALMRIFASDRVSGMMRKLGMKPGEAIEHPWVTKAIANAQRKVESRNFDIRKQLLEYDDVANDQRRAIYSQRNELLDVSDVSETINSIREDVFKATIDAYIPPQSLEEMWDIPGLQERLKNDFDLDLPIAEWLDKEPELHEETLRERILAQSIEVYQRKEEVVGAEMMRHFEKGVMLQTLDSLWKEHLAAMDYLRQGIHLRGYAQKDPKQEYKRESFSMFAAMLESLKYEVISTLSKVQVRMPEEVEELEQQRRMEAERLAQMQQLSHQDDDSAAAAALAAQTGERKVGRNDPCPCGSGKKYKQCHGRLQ

[2] = molecular target: T1, Ubiquitin-activating enzyme e1, putative (Leishmania donovani (strain BPK282A1)) (UniProt E9BSI1); assay: Leishmania donovani Ubiquitin Activating Enzyme (LdE1); type: functional; conditions: 30 µM
T1 sequence (whole entry): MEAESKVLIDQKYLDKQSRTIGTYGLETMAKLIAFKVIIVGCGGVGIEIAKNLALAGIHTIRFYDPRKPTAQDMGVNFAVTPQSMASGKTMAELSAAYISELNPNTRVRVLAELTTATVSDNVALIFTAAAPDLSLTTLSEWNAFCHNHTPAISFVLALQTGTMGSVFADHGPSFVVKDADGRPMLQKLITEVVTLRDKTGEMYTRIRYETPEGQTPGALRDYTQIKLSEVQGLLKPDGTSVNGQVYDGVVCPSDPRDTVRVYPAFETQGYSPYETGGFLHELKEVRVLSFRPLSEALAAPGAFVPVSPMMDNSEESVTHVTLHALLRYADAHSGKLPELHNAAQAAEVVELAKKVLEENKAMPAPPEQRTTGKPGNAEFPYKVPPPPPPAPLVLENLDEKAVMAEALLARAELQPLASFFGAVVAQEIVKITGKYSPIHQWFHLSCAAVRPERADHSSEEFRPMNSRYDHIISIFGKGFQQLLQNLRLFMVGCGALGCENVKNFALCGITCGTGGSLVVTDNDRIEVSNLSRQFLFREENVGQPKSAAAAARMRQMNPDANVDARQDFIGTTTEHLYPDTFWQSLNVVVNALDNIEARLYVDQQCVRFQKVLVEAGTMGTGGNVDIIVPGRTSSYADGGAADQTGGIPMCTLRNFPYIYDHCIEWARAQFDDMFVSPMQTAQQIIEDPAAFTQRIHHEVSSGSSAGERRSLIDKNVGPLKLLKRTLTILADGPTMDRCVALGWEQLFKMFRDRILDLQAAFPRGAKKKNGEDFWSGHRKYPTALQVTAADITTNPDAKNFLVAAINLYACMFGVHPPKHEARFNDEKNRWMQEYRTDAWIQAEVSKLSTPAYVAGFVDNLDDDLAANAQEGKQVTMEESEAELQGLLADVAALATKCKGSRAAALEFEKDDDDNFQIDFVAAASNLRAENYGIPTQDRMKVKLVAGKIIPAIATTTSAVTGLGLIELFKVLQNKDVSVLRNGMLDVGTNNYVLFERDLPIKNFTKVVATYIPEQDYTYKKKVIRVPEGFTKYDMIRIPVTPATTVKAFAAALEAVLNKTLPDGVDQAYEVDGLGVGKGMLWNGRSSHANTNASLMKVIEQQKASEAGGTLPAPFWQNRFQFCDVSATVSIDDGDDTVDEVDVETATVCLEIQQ

[3] = molecular target: AMP-activated protein kinase, AMPK (Homo sapiens) (UniProt P54646+O43741+P54619+Q9UGJ0+Q9Y478+Q13131+Q9UGI9); assay: AMP-dependent Kinase enzyme assay. An in vitro enzyme assay that detects ADP turnover that is directly proportional to AMPK activity. This uses naive AMPK that is activated during the assay with MK-8722; type: functional; conditions: 30 µM
[4] = molecular target: Sialic acid-binding Ig-like lectin 9 (Homo sapiens) (UniProt Q9Y336); assay: Hs-Siglec9 ALPHAscreen SOP 20170721; conditions: 10 µM
Chain of Sialic acid-binding Ig-like lectin 9 (Homo sapiens) (Q9Y336 whole entry): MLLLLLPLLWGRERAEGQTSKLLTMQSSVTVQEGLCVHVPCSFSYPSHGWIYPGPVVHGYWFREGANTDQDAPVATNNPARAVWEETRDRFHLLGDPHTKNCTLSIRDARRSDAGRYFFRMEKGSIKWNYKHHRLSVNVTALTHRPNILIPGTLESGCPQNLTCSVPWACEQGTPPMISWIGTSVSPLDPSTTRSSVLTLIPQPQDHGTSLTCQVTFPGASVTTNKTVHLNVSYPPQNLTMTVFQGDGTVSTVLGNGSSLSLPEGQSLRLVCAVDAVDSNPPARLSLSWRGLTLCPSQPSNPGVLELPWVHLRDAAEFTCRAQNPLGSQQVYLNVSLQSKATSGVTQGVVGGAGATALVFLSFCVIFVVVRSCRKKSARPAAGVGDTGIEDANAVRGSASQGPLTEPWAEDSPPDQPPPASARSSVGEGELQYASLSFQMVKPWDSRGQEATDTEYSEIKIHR

Trypanosoma cruzi = assay: Trypanosoma cruzi phosphomannomutase and mannose-1-phosphate guanylyltransferase assay; type: functional; conditions: 10 µM
[5] = molecular target: T2, Arginase-2, mitochondrial (Homo sapiens) (UniProt P78540); assay: in vitro enzyme assay to detect the production of urea directly proportional to the activity of Arginase II; type: functional; conditions: 33.3 µM; further: in the data most compounds retested in dose-response had high values
T2 sequence (whole entry): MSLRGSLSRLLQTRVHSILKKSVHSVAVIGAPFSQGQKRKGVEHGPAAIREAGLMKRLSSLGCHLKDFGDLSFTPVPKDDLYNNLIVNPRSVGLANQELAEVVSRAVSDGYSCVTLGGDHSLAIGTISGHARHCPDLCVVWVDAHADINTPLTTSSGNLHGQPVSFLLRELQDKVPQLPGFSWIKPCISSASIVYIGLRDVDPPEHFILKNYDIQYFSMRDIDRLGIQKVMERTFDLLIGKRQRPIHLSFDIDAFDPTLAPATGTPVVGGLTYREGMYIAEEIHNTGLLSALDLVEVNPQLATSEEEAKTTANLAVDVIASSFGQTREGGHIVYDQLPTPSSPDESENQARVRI

[6] = molecular target: T3, Proteasome subunit beta (Trypanosoma cruzi) (UniProt O96673); assay: Trypanosoma cruzi proteasome chymotrypsin-like activity (TcProtChymo) assay.; further: in the data most compounds retested in dose-response had high values; type: functional; conditions: 9.37 µM
T3 sequence (whole entry): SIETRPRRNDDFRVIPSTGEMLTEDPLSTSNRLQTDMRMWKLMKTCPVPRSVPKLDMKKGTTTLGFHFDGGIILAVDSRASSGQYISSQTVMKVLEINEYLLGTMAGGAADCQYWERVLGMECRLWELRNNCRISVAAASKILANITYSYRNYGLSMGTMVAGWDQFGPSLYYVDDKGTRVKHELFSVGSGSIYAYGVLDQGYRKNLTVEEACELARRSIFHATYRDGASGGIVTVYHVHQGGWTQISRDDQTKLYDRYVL

Homo sapiens = species on record: Homo sapiens; assay: To identify inhibition of the IFN signalling (Jak-Stat) pathway via expression of an eGFP reporter gene under the control of an IFN-stimulated response element (ISRE) containing MxA promoter.; type: functional; conditions: 30 µM
[7] = molecular target: T4, Tyrosyl-tRNA synthetase, putative (Trypanosoma cruzi (strain CL Brener)) (UniProt Q4DSP6); assay: Trypanosoma cruzi tyrosyl tRNA synthetase (TcYRS) _High Tyrosine SOP; type: functional; conditions: 30 µM; further: in the data most compounds retested in dose-response had high values
T4 sequence (whole entry): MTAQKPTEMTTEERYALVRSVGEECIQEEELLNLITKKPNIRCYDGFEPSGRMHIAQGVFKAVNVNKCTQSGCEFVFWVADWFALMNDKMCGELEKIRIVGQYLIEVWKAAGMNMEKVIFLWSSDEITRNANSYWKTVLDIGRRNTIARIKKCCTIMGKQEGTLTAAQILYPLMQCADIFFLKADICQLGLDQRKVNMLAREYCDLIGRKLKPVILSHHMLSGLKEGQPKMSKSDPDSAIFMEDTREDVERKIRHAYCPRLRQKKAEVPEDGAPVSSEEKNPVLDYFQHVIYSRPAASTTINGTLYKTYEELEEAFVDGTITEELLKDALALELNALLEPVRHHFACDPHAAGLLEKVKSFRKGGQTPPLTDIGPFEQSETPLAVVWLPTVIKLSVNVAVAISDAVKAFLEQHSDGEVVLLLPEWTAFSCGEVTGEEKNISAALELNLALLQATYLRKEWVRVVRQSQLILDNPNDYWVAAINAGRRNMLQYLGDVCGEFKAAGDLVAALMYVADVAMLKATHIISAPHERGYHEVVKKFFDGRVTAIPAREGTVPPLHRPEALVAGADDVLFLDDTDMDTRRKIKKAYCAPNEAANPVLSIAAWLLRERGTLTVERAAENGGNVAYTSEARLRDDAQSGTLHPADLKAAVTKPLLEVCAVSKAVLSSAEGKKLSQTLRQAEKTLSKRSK

[8] = molecular target: T4, Tyrosyl-tRNA synthetase, putative (Trypanosoma cruzi (strain CL Brener)); assay: Trypanosoma cruzi tyrosyl tRNA synthetase (TcYRS) SOP; type: functional; conditions: 30 µM
[9] = molecular target: Chromo domain-containing protein 1 (Saccharomyces cerevisiae (strain ATCC 204508 / S288c) (Baker's yeast)) (UniProt P32657); assay: ScCHD-1 Enzyme Inhibition Assay; type: functional; conditions: 30 µM; further: in the data most compounds retested in dose-response had high values
Chain of Chromo domain-containing protein 1 (Saccharomyces cerevisiae (strain ATCC 204508 / S288c) (Baker's yeast)) (P32657 whole entry, the tested form may be a part): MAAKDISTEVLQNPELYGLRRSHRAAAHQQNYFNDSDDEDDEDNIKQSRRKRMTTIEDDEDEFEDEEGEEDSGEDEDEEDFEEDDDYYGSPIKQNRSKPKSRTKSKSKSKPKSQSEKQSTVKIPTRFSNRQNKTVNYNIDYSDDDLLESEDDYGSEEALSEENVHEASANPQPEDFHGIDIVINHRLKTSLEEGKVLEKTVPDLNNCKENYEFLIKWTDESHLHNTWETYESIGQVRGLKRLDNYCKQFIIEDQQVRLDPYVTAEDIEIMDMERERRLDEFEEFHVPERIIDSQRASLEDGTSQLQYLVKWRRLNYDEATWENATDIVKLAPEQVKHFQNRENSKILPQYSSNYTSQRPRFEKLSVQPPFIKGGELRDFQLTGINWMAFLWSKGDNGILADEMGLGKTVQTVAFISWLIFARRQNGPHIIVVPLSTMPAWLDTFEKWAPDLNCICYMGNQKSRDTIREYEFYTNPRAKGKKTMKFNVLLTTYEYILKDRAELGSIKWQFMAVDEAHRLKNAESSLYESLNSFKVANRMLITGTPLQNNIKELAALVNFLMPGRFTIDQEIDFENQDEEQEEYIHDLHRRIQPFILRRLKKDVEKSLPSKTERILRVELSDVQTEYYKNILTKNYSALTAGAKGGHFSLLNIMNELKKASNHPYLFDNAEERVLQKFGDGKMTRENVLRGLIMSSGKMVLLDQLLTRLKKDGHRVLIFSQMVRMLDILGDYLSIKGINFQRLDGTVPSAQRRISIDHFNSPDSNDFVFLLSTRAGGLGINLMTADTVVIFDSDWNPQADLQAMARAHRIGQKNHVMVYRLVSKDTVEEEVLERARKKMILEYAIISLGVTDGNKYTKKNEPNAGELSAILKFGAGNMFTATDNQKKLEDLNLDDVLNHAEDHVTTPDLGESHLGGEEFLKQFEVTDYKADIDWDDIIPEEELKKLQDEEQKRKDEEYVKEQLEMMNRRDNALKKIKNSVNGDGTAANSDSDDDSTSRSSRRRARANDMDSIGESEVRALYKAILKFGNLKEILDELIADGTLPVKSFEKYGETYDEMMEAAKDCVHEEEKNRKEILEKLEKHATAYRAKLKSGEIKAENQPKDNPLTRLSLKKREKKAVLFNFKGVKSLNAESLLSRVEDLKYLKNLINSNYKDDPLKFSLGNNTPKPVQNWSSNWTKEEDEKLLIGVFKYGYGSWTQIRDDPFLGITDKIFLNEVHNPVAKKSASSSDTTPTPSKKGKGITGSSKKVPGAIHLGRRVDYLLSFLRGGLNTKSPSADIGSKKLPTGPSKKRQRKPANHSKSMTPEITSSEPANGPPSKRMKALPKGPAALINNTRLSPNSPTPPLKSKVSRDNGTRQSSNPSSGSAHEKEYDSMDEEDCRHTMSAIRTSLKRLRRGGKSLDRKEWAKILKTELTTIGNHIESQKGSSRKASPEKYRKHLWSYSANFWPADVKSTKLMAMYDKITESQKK

SMILES | Percent Effect [1] [%] | Percent Effect [2] [%] | Percent Effect [3] [%] | Percent Effect [4] [%] | Percent Effect (Trypanosoma cruzi) [%] | Percent Effect [5] [%] | Percent Effect [6] [%] | Percent Effect (Homo sapiens) [%] | Percent Effect [7] [%] | Percent Effect [8] [%] | Percent Effect [9] [%]
Cc1noc(C)c1CN1C[C@@H]2COC[C@H](C(=O)N3CCCCO3)[C@@H]2C1 | -5.77 | 8 | 8.79 | -0.115 | -5.12 | -1.17 | 7.31 | 3.63 | 6.38 | 8.97 | -0.163
O=C(Cc1ccc2c(c1)OCO2)N1CCCN(c2ccccc2)CC1 | -6.04 | 13.7 | 3.46 | 5.03 | 0.992 | -2 | 4.54 | 10.8 | 3.12 | 11.1 | -0.294
O=C(C1CCCC1)N1CCN(Cc2nc(-c3ccco3)no2)CC1 | -5.54 | 13.5 | -5.37 | 16 | 3.99 | -1.29 | 3.23 | 19.1 | 4.95 | 15.8 | -4.84
CC(C(=O)Nc1ccc(N2CCCC2)nc1)n1cncn1 (stereo unspecified) | -5.02 | 10.8 | -32.5 | 18.1 | 4.62 | -9.62 | 14.2 | 19.2 | 7.39 | 18.5 | -10.4
CC(C)c1nc(C2CCCN2C(=O)c2ccc(N(C)C)nn2)no1 (stereo unspecified) | -0.476 | 16.2 | -4.5 | -2.95 | 0.0929 | -4.25 | 6.1 | 24.1 | 3.96 | 15.8 | -5.4
NC(=O)c1ccc(NC(=O)CCN2CCCC(N3CCCC3)C2)cc1 (stereo unspecified) | -9.36 | 13.5 | -4.04 | 16.5 | 8.98 | 22.5 | 9.38 | 19.4 | 9.9 | 15.8 | -5.57
CC(C)(C)c1ccn(C2(C(=O)O)CCN(c3nccc(N)n3)CC2)n1 | -4.48 | -6.94 | 0.972 | 0.435 | -2.23 | -0.442 | 10.7 | 0.112 | 3.16 | -5.13 | 6.06
COc1nccc(N2CCN(Cc3ccc(C)cc3)C(=O)C2)c1C#N | -1.96 | 15.6 | -4.99 | 5.78 | 8.16 | -33.1 | 13.3 | -2.81 | 8.6 | 21 | 9
CC(C)c1nc2n(n1)CC(NCc1nnc(C(C)C)o1)CC2 (stereo unspecified) | -2.44 | 13.5 | 139 | 8.12 | 7.08 | -4.81 | 5.41 | 10.9 | 6.4 | 18.5 | -8.46
Cc1ccc(C(=O)N2CCC3(CCC(=O)N(CC(N)=O)C3)CC2)c(O)c1 | 1.03 | 4.17 | -0.266 | -3.34 | -2.82 | -2.65 | 14.2 | -6.14 | 3.16 | 5.13 | -3
Cc1ccsc1[C@@H]1CCN(C(=O)CCC(=O)N2CCCCCC2)C[C@H]1O | -3.23 | 6.94 | -7.07 | -3.16 | 1.46 | -1.32 | 4.91 | -6.38 | 5.26 | 10.3 | -2.41
